The supplement of paper PMC6555819

Tests used:
Assay in all cases: PBM binding z-score (relative to random genomic background probes); higher = stronger binding; sequences stand for … in GC…GCGATTGACAGCGTAGAATGAAGG
[1] = tested on: PPARg:RXRa DBDmut IVT, anti-RXR (DBD mutation: RXRa K156A/R161A, NR concentration 270 nM, RXRa partner concentration 90 nM)
Procedure, shortened: (§1)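 Binding buffer was PBS pH 7.4 with 2% milk, 0.02% Triton X-100, 1 mM DTT, 0.2 mg/mL BSA and 0.4 mg/ml salmon testes DNA. In it, ligand-free nuclear receptor dimers were incubated 1 h on custom Agilent 4×180K protein-binding microarrays carrying double-stranded probes. Antibodies against each partner (one per run) detected binding, and z-scores were calculated against random background probes after regression normalization of scanned fluorescence.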

[2] = tested on: PPARg:RXRa IVT, anti-PPARg (NR concentration 270 nM, RXRa partner concentration 90 nM)
Procedure, shortened: as §1

[3] = tested on: PPARg DBDmut:RXRa IVT, anti-PPARg (DBD mutation: PPARg1 K132A/R137A, NR concentration 270 nM, RXRa partner concentration 90 nM)
Procedure, shortened: as §1

[4] = tested on: PPARg DBDmut IVT, anti-PPARg (DBD mutation: PPARg1 K132A/R137A, NR concentration 270 nM)
Procedure, shortened: as §1

[5] = tested on: PPARg homodimer (NR concentration 180 nM)
Procedure, shortened: as §1

[6] = tested on: PXR:RXRa (NR concentration 270 nM, RXRa partner concentration 90 nM)
Procedure, shortened: as §1

[7] = tested on: PXR homodimer (NR concentration 270 nM)
Procedure, shortened: as §1

[8] = tested on: RARa:RXR (NR concentration 270 nM, RXRa partner concentration 90 nM)
Procedure, shortened: as §1

[9] = tested on: RARa homodimer (NR concentration 270 nM)
Procedure, shortened: as §1

[10] = tested on: RARb:RXRa (NR concentration 270 nM, RXRa partner concentration 90 nM)
Procedure, shortened: as §1

[11] = tested on: RARb homodimer (NR concentration 270 nM)
Procedure, shortened: as §1

[12] = tested on: RARg:RXRa (NR concentration 270 nM, RXRa partner concentration 90 nM)
Procedure, shortened: as §1

[13] = tested on: RARg homodimer (NR concentration 270 nM)
Procedure, shortened: as §1

[14] = tested on: RXRa DBDmut IVT, anti-RXR (DBD mutation: RXRa K156A/R161A, NR concentration 90 nM)
Procedure, shortened: as §1

[15] = tested on: RXRa homodimer (NR concentration 180 nM)
Procedure, shortened: as §1

[16] = tested on: THRa:RXRa (NR concentration 90 nM, RXRa partner concentration 90 nM)
Procedure, shortened: as §1

[17] = tested on: THRa homodimer (NR concentration 90 nM)
Procedure, shortened: as §1

[18] = tested on: VDR homodimer (NR concentration 270 nM)
Procedure, shortened: as §1

Sequence	PBM binding z-score [1]	PBM binding z-score [2]	PBM binding z-score [3]	PBM binding z-score [4]	PBM binding z-score [5]	PBM binding z-score [6]	PBM binding z-score [7]	PBM binding z-score [8]	PBM binding z-score [9]	PBM binding z-score [10]	PBM binding z-score [11]	PBM binding z-score [12]	PBM binding z-score [13]	PBM binding z-score [14]	PBM binding z-score [15]	PBM binding z-score [16]	PBM binding z-score [17]	PBM binding z-score [18]
TCTGCTAGGTCAACGCTGGTCAGCTAATCTGCTA	4.5	4.5	0.648	0.00924	1.34	2	-1.26	2.35	-1.41	4.16	3.46	4.21	5.26	0.991	2.33	3.52	0.43	-0.576
CCGAGTGGGGCATAAGGTTACCATAAGCCAGCCC	2.28	2.81	-1.47	-1.33	0.587	0.569	-0.243	1.27	-0.802	1.35	1.32	1.46	0.809	-0.545	1.22	2.01	1.09	0.036
TCTAGTTGGTCAAAGCTCACACACTCGAAATGCG	2.36	1.86	0.492	0.777	1.1	0.532	-0.0371	0.758	0.56	1.01	0.587	0.584	0.77	1.37	0.769	0.0893	0.269	0.0543
GCTAGCAGCCCATTTGGGTCACTCAATGACGGGC	-0.167	0.995	-0.831	-1.56	-0.798	-0.106	-0.918	0.359	-1.15	0.893	1.07	0.319	0.556	-0.892	0.587	1.24	0.119	-0.375
CGACCTAGGTCAAGGACAGTGAATCTCCGCACGC	4.04	3.83	0.362	-0.346	2.36	1.6	-0.248	2.45	0.805	4.13	3.02	4.65	4.69	1.82	3.41	3.39	2.25	0.294
TAGCCTAGGTCATTGGGCCGGTATAGTACGCATC	1.71	3.19	0.219	-0.308	0.812	1.39	-0.428	1.95	-0.0602	3.48	2.86	3.58	4.08	0.933	2.62	2.67	0.961	1.35
TCATATAGGTAATTGCTAGGTGAAAGTCCGATCT	4.13	2.91	0.632	1.27	0.408	0.515	0.224	0.757	0.784	0.345	0.402	0.393	0.128	1.47	0.589	1.44	0.689	0.282
AGAACAAGGGCACGCTGAGTTGATAGCAGAGTAG	3.07	2.72	0.166	0.443	0.00636	0.845	0.17	0.366	-0.312	2.51	1.11	1.6	1.99	1.22	0.942	1.28	-0.108	1.07
ATCTCTAGGTAAGACTGAGTTCAGTGAAGAACGC	1.52	1.3	0.582	0.923	0.874	2.66	3.46	0.632	0.634	0.692	1.05	0.569	0.377	1.38	0.265	1.25	0.797	3.47
TGTCAAAGTACAAAGGTAACGTAAGTATCCACAC	-0.385	2.33	1.2	1.03	0.0149	0.587	-0.194	1.04	0.713	1.67	1.01	1.41	1.32	0.417	0.984	1.33	-0.416	0.229
ACTATTAGTTGACTTAGGGCAGCCGATACGACGC	0.0635	0.0175	1.35	0.429	-0.15	-0.251	-0.115	-0.045	0.705	0.758	0.54	0.527	0.729	0.712	0.378	0.635	0.246	0.0585
CGTCCAAGGTCAATGCCAGGTCAGTGAAAGCATT	2.99	3.63	0.209	-0.326	7.26	5.48	2.85	6.58	1.59	5.39	4.92	7.69	6.75	3.86	5.27	4.71	3.6	3.03
ATATGTAGGTTTAGGGTCATTCAGGTTGGTTCGC	2.89	3.81	1.35	1.25	2.95	5.07	4.08	4.48	2.17	2.79	3.05	3.53	2.43	2.74	4.4	4.23	4.2	4.83
TCTATTAGTTGATTAGGGCAACCAAAACAGCGGA	2	1.72	1.55	1.68	0.9	0.429	0.323	0.556	1.11	0.905	0.623	0.694	0.677	0.92	0.57	0.825	0.291	0.358
AGTCAAAGTTCAATAGGTAACGTAAGATTCAGCT	1.07	3.4	1.2	1.2	2.73	4.19	3.15	3.34	1.83	4.8	3.98	5.19	5.37	4.02	3.85	1.72	0.00177	3.4
